Reference: PubChem BioAssay (NCATS)
Several values for one entry are separate records, joined by “and”; a condition that tells them apart may be missing. Equal entries are not always repeated. Records with an inconclusive call do not appear. Entries that show only a call come without a potency. Activity calls are given as the source filed them. Calls follow the shape of the dose curve; as a rule, active = well fitted cell-killing curve with a large enough effect; inconclusive = small, poorly fitted or top-dose-only effect; inactive = flat fitted curve, though single readings scatter.

Experiment: Cellular viability qHTS for adrenocortical cancer (ACC) cell line NCI-H295R (AID 1963990); also: nearly all actives have a fitted effect of over 60% in size
Conditions: CellTiter-Glo ATP luminescence, 48 h; series mostly up to 46.1 µM
Summary of the method: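 CellTiter-Glo ATP luminescence, read 48 h after compound addition, measured viability of NCI-H295R adrenocortical cells grown serum-free with ITS. Final concentrations spanned up to 46 uM. Data normalized to DMSO and doxorubicin, fitted for IC50 and maximal response.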
Potency is read from the fitted curve at half-maximal effect.

Compound | Potency
CC(C)NC[C@@H](O)COc1cccc2ccccc12 | inactive
CCCOC(C(=O)OC1CCN(C)CC1)(c1ccccc1)c1ccccc1 | 23.1 µM (active)
CS[C@H]1SC[C@@H]2C(=O)N(C)[C@H](C(C)C)C(=O)OC[C@H](NC(=O)c3cnc4ccccc4n3)C(=O)N[C@H](C)C(=O)N(C)[C@H]1C(=O)N(C)[C@H](C(C)C)C(=O)OC[C@H](NC(=O)c1cnc3ccccc3n1)C(=O)N[C@H](C)C(=O)N2C | 0.1 µM (active)
O=C(CCBr)N1CCN(C(=O)CCBr)CC1 | inactive
CC(=C(CCOC(=O)C(C)C)SSC(CCOC(=O)C(C)C)=C(C)N(C=O)Cc1cnc(C)nc1N)N(C=O)Cc1cnc(C)nc1N | inactive
COc1ccc([C@@H]2Sc3ccccc3NC(=O)[C@@H]2O)cc1 | 23.1 µM (active)
CC(C)=CCC1C(=O)N(c2ccccc2)N(c2ccccc2)C1=O | 20.6 µM (active)
CCC(=O)OCC(=O)C1(OC(=O)CC)C(C)CC2C3CCC4=CC(=O)C=CC4(C)C3(F)C(O)CC21C (stereo unspecified) | 4.47 µM (active)
CCOC(=O)c1c(N)sc2c1CCN(Cc1ccccc1)C2 | inactive
OCCN1CCN(CCCN2c3ccccc3C=Cc3ccccc32)CC1 | inactive
Cn1ncnc1[C@H]1c2n[nH]c(=O)c3cc(F)cc(c23)N[C@@H]1c1ccc(F)cc1 | inactive
Cn1cc(/C=C2\C(=O)Nc3cccnc32)c2ccccc21 | inactive
COc1ccc(/C=C/C(=O)c2ccc(OC)cc2OC)cc1 | 9.2 µM (active)
Nc1nc2ccccc2n1Cc1ccc(F)cc1 | inactive
Nc1nccc(-c2c(-c3ccc(F)cc3)ncn2C2CCCCC2)n1 | inactive
CC#CC(=O)N1CCC[C@H]1c1nc(-c2ccc(C(=O)Nc3ccccn3)cc2)c2c(N)nccn12 | inactive
CCOC(=O)C1=C(C)NC(C)=C(C(=O)OC)C1c1cccc([N+](=O)[O-])c1 (stereo unspecified) | 16.4 µM (active)
CN1CCN(C2=Nc3cc(F)ccc3Cc3ccccc32)CC1 | inactive
C[C@H](N)C(=O)N[C@@H](C)C(=O)NC1[C@H]2CN(c3nc4c(cc3F)c(=O)c(C(=O)O)cn4-c3ccc(F)cc3F)C[C@@H]12 (stereo partly specified) | inactive
CC(O)c1cc(C(=O)N[C@@H](C)Cn2ccc(-c3ccc(C#N)c(Cl)c3)n2)n[nH]1 (stereo partly specified) | inactive
O=C(O)c1c(O)c(-c2ccccc2)nc2ccccc12 | inactive
O=C(Nc1ccc(S(=O)(=O)N2CCOCC2)cc1)c1cc(Cl)ccc1NS(=O)(=O)c1ccc(Cl)s1 | 20.6 µM (active) and 25.1 µM (active)
Cc1cnc(Nc2ccc(F)cc2Cl)nc1-c1c[nH]c(C(=O)NC(CO)c2cccc(Cl)c2)c1 (stereo unspecified) | 8.91 µM (active)
C[C@H]1[C@H](C)CC[C@]2(C(=O)O)CC[C@]3(C)C(=CC[C@@H]4[C@@]5(C)C[C@@H](O)[C@H](O)[C@@](C)(CO)[C@@H]5CC[C@]43C)[C@H]12 | inactive
CCN(CCCc1ccccc1)CCCc1ccccc1 | inactive
CN1C(=O)[C@@H](NC(=O)c2cc(Cc3ccccc3)on2)COc2ccccc21 | inactive
